The record followed here is PubChem BioAssay AID1076 (NMMLSC, 2008).

The source made the active and inactive calls.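 Rule for the calls: active = cell event count below 40, meaning activity score above 60 where score is 100 minus count; inactive = the rest.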

This test is described as follows: LNCaP cell loss by flow event count, confirmation, cytotoxicity control for prostate differentiation activator project, single point (AID 1076).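 Note: counts scatter-gated live cells after medium removal discards detached dead cells.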 The settings on record: flow cytometry event count, 4 d, stronger effect = lower value.

For the compound `CCOC(=O)c1c(C)n(C)c2ccc(OCC(O)CNC(CC)CO)cc12` (stereo not drawn), the cell event count was 99 (inactive) (at 100 µM) and 88.5 (event count, at 10 µM).

Take `CCN1CCN(CCNC(=O)C2CCN(Cc3nc(-c4ccc(Cl)cc4)oc3C)CC2)CC1`: the cell event count is, setting by setting: (at 100 µM) 38 (inactive); (event count, at 10 µM) 378.

For the compound `Cc1ccccc1-c1nc(CN2CCC(C(=O)N3CCC(C(N)=O)CC3)CC2)c(C)o1`, the cell event count was 150 (inactive) (at 100 µM) and 83.5 (event count, at 10 µM).

Take `CCn1c(=S)ccc2ccc(OC)cc21`: the cell event count runs as follows: (at 100 µM) 139 (inactive); (event count, at 10 µM) 118.

On to `COc1ccc(CCN2CCC(Nc3nc4ccccc4n3Cc3ccc(F)cc3)CC2)cc1`, for which the cell event count is 11 (inactive) (at 100 µM) and 728 (event count, at 10 µM).

With `CCN1CCN(C(=O)C2CCN(Cc3nc(-c4cccc(Cl)c4)oc3C)CC2)CC1`, the cell event count is 12 (inactive) (at 100 µM) and 192 (event count, at 10 µM).

`O=C(NCCCN1CCN(c2ccccc2F)CC1)C1CCC(=O)N1C1CCCC1` (stereo not drawn): the cell event count reads like this: (at 100 µM) 60 (inactive); (event count, at 10 µM) 62.

Turning to `Cc1ccccc1CS(=O)(=O)CCC(=O)NCCCN1CCN(c2ccccc2F)CC1`, the cell event count runs as follows: (at 100 µM) 108 (inactive); (event count, at 10 µM) 71.

As for `CCCc1cc(-c2n[nH]c(C)c2-c2ccc(C(=O)OCC)o2)c(O)cc1O`, the cell event count runs as follows: (at 100 µM) 7 (active); (event count, at 10 µM) 71.

In the case of `COC(=O)c1ccc2c(=O)n(Cc3ccco3)c(SCC(=O)Nc3ccc(C)c(Cl)c3)nc2c1`, the cell event count was 138 (inactive) (at 100 µM) and 146 (event count, at 10 µM).

With `Cc1nc2nc(C)c(CCC(=O)NCCCN3CCN(c4cccc(Cl)c4)CC3)c(C)n2n1`, the cell event count runs as follows: (at 100 µM) 43 (inactive); (event count, at 10 µM) 61.

With `CCCCC(=O)NCCc1ccc(S(N)(=O)=O)cc1`, the cell event count is 238 (inactive) (at 100 µM) and 92.5 (event count, at 10 µM).

Consider `O=C(CCNC(=O)Cn1ccc2ccccc2c1=O)NCCCN1CCN(c2ccc(F)cc2)CC1`, for which the cell event count was 156 (inactive) (at 100 µM) and 91.5 (event count, at 10 µM).

Consider `Cc1ccc(-c2noc(CCC(=O)NCCCN3CCN(c4ccc(F)cc4)CC3)n2)cc1`, for which the cell event count (at 100 µM) was 14 (inactive) and the cell event count (event count, at 10 µM) is 98.

Turning to `COc1ccc(Nc2nc(N3CCCC3)c3ccccc3n2)cc1`, the cell event count (at 100 µM) is 50 (inactive) and the cell event count (event count, at 10 µM) amounted to 180.

As for `CCOC(=O)Cn1nc(-c2ccc(Cl)cc2)cc1N`, the cell event count is, setting by setting: (at 100 µM) 70 (inactive); (event count, at 10 µM) 22.

On to `O=C(NC1CCCC1)C1CCN(S(=O)(=O)c2cccc3cccnc23)CC1`, for which the cell event count (at 100 µM) was 371 (inactive) and the cell event count (event count, at 10 µM) came out at 182.

`CCOC(=O)c1[nH]c(C)c(C(=O)N2CCc3ccccc32)c1C`: the cell event count runs as follows: (at 100 µM) 13 (active); (event count, at 10 µM) 67.

Take `Cc1onc(-c2ccccc2Cl)c1C(=O)N(C)C1CCCCC1`: the cell event count is 25 (inactive) (at 100 µM) and 188 (event count, at 10 µM).

On to `COc1ccc(N2CCN(CCCNC(=O)CC3Oc4ccc(C)cc4NC3=O)CC2)cc1` (stereo not drawn), for which the cell event count reads like this: (at 100 µM) 290 (inactive); (event count, at 10 µM) 140.

For `CC(C)CCNC(=O)C1CCN(c2nc3ccccc3o2)CC1`, the cell event count runs as follows: (at 100 µM) 73 (inactive); (event count, at 10 µM) 110.

In the case of `Cc1ccc(C)c2[nH]c(=O)c(CN(CCN3CCCC3)C(=O)Nc3cccc(Cl)c3)cc12`, the cell event count runs as follows: (at 100 µM) 5 (inactive); (event count, at 10 µM) 97.

As to `CCOC(=O)c1c(C)[nH]c(C(=O)COC(=O)C2CC2C)c1C` (stereo not drawn), the cell event count reads like this: (at 100 µM) 37 (inactive); (event count, at 10 µM) 976.

In the case of `CN(C(=O)c1ccccn1)c1nnc(-c2cccnc2)s1`, the cell event count reads like this: (at 100 µM) 168 (inactive); (event count, at 10 µM) 240.
